CHO-K1 Ca antag: M1 antagonist counterscreen hit in parental CHO-K1 cells | AID 602250 | inhibition, % at 3 µM | actives 0.6% (n = 360,000) | ATP-induced calcium, Fluo-8 fluorescence;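 active means inhibition above a per-plate cutoff, the plate's mean sample inhibition plus 3 SD, cut at about 24% in these data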;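 further: 0% = DMSO plus EC80 ATP and 100% = DMSO alone without ATP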
CHRM1 PAM: potentiates human M1 receptor response to acetylcholine; CHO-K1 hM1, Fluo-8 calcium fluorescence, ACh EC20; 0% = ACh EC20, 100% = maximal ACh; activation, % at 3 µM; actives 0.088% (n = 360,000); AID 588819; in the data active means activation above about 19%, passing the limit was not always enough
Target sequence (P11229 whole entry, looked up): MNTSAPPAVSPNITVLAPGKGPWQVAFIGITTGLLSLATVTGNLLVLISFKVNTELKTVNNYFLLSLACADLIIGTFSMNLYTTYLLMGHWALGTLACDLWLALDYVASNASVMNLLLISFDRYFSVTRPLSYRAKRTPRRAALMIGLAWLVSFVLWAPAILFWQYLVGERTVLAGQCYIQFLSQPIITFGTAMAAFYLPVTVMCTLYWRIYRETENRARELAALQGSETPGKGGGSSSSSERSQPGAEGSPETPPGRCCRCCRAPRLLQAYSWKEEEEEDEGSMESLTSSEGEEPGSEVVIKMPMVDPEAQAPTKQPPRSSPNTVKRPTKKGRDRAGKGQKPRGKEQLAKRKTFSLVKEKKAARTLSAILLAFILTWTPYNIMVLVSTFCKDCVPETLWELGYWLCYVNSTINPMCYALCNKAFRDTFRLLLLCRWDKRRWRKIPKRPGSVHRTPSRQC
M1 ag parental: M1 agonist counterscreen hit in parental CHO-K1 cells; actives 0.48% (n = 360,000); Fluo-8 calcium fluorescence; scaled to maximal ATP response, vehicle zero; AID 602248; activation, % at 3 µM; in the data active means activation above about 15%;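 further: untransfected CHO-K1 host cells lacking M1 receptor as counterscreen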
M1 PAM parental: M1 PAM counterscreen hit in parental CHO-K1 cells; ATP EC20, Fluo-8 calcium fluorescence; 0% at ATP EC20, 100% at ATP max; activation, % at 3 µM; actives 0.02% (n = 360,000); AID 602247;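 active means activation above the run cutoff, the mean activation of all test compounds plus 3 SD, cut at about 40% in these data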;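 further: peak over basal fluorescence ratio in a 140 s read after ATP addition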
M1 ag: human M1 muscarinic receptor agonism. AID 588814. activation, % at 3 µM. actives 0.33% (n = 360,000). CHO-K1 hM1, Fluo-8 calcium fluorescence, agonist mode; 0% DMSO, 100% acetylcholine EC100;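 active means activation above the run's mean compound activation plus 3 SD, cut at about 16% in these data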;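 further: peak over basal fluorescence ratio within a 140 s kinetic read after compound addition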
CHRM1 antagonist: antagonists of human M1 muscarinic receptor | AID 588852 | inhibition, % at 3 µM | CHO-K1 hM1, Fluo-8 calcium fluorescence, ACh EC80 antagonist | P11229 | actives 1.3% (n = 360,000);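 active means percent inhibition above its own plate's cutoff, namely the mean of that plate's compound wells plus 3 SD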;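 further: peak over basal fluorescence ratio during 140 s after agonist addition; 0% = ACh EC80 plus DMSO and 100% = DMSO alone without agonist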
* hit, by the source's call. Most compounds without a hit are left out; they make up all but 2.4% or so of the library.

SMILES | CHO-K1 Ca antag | CHRM1 PAM | M1 ag parental | M1 PAM parental | M1 ag | CHRM1 antagonist
Fc1ccc2[nH]c3c(N4CCc5ccccc5C4)ncnc3c2c1 | 28.2* | -15.3 | 14.1 | -16.2 | 2.1 | 41.0*
NNC(=O)C12CC3CC(C1)CC(n1ncnn1)(C3)C2 | -4.0 | 10.1 | -0.1 | 14.2 | -7.0 | -9.6
CCOC(=O)N1CCN(C(=O)CCS(=O)(=O)c2ccc(Br)s2)CC1 | 27.4* | 15.6 | -0.1 | -10.4 | 5.2 | -11.4
OCCC1CN(CC(c2ccccc2)c2ccccc2)CCN1C1CCCC1 (stereo not drawn) | 7.9 | -32.2 | 0.2 | 3.5 | -14.4 | 26.8*
COC(CNC(=O)C(=O)NCC1CCCN1S(=O)(=O)c1cccs1)OC (stereo not drawn) | -3.5 | 9.3 | 0.2 | 10.2 | 0.2 | -5.5
CC1=C(C#N)C(/C=N/OCc2ccc(F)cc2Cl)CC(=O)N1 (stereo not drawn) | 0.1 | 3.9 | 0.1 | 5.4 | -7.7 | -5.3
CCOc1ccc(-c2c(C(=O)N/N=C/c3ccc(OC(C)C)cc3)nnn2-c2nonc2N)cc1 | -1.6 | 10.0 | 5.6 | 28.9 | 20.7* | 5.4
CN(C)S(=O)(=O)c1ccc(-c2csc(N/N=C/c3ccco3)n2)cc1 | 13.2 | -16.1 | 14.8 | -20.9 | 6.2 | 50.7*
CN(Cc1ccc(C#CCCO)cc1)CC1CCCN(CCc2ccc(Cl)cc2)C1 (stereo not drawn) | -9.0 | -27.2 | 3.2 | 19.6 | -7.2 | 40.3*
COc1ccc(NC(=S)N(CCCN2CCCC2)Cc2ccco2)cc1 | -9.8 | -19.9 | 0.1 | 17.9 | -7.7 | 36.1*
Cc1ccccc1N1CCN(C2CCCN(C(=O)CCn3cnnn3)C2)CC1 (stereo not drawn) | 3.6 | -1.7 | 0.2 | -12.7 | -5.5 | 4.6
Cc1ccc(N2C(=O)c3cccc4c(N)ccc(c34)C2=O)c2cccnc12 | 13.6 | -10.7 | 22.6* | -9.4 | 29.0* | 18.0
NS(=O)(=O)c1c(Sc2ccccc2C(=O)O)ccc2ccccc12 | -8.9 | 12.3 | 1.9 | 17.9 | 1.9 | -20.9
COc1ccc(CN(C)C(=O)c2cc(-c3ccc(OC)c(OC)c3)nc3ccccc23)c(OC)c1 | 6.5 | -8.1 | 4.7 | 3.5 | -2.1 | 29.4*
COc1ccc(NC(=O)C2Cc3c(-c4cccc(C(N)=O)c4)ccnc3O2)cc1OC (stereo not drawn) | -7.5 | 4.2 | -0.2 | -2.8 | -0.2 | -18.5
CCCc1nc2c(C)cc(Br)cn2c1Cc1ccc(OC)cc1C | -16.9 | -1.6 | 1.5 | 12.0 | -5.7 | -20.0
CN(C)/C=N/c1nc2nccc(-c3cccc(Cl)c3)n2n1 | 5.6 | 0.7 | 21.3* | 8.9 | -12.5 | 0.2
COC(=O)C1=C(C)Nc2nc3ccccc3n2C1c1cc(OC)c(OC)c(OC)c1 (stereo not drawn) | 0.5 | 1.0 | 17.2* | 19.7 | -5.3 | -8.0
COCCCN(C(=O)CSc1nc2ccccc2c(=O)n1C)c1c(N)n(Cc2ccccc2)c(=O)[nH]c1=O | -7.8 | 8.3 | 0.3 | 13.4 | -3.5 | -10.9
COc1ccccc1C(NC(=O)C1CCCCC1)c1c(O)ccc2ccccc12 (stereo not drawn) | 2.6 | -3.5 | 20.2* | 16.1 | -4.7 | 5.2
O=C(Nc1nnc(-c2ccc3c(c2)CCCC3)o1)c1ccccc1 | 1.9 | 5.7 | 11.1 | 20.7 | 17.0* | -4.9
O=C(CN1CCCCC1)N1c2ccccc2CCc2ccccc21 | -0.7 | -21.1 | 0.1 | 10.3 | -4.3 | 93.4*
Cn1c(SCC(=O)Nc2ccc3nc(SCC(=O)N4CCCC4)sc3c2)nnc1-c1ccc(N)cc1 | 31.5* | -7.0 | -0.6 | -6.7 | -6.3 | 12.0
NC(=O)c1ccsc1NC(=O)COC(=O)Cc1cccc2ccccc12 | 28.5* | -9.7 | 9.4 | 6.3 | 2.0 | 40.0*
Cc1ccccc1NC(=O)N1CCN(C/C=C/c2ccccc2)CC1 | -7.2 | -1.3 | 0.6 | 5.1 | -7.0 | -2.0
CC1CCN(CCCCOc2cccc(Br)c2)CC1 | -7.4 | -26.6 | 1.2 | 15.2 | -12.5 | 83.5*
N#Cc1ccccc1Sc1ccccc1C(=O)NCC(c1ccco1)N1CCCC1 (stereo not drawn) | 17.4 | -23.3 | -0.2 | 2.3 | -7.4 | 36.8*
O=[N+]([O-])c1cccc(S(=O)(=O)NCC2CC3CCC2C3)c1 (stereo not drawn) | -6.1 | -4.8 | 3.7 | -0.7 | -3.8 | 3.4
